Each structure is given as a SMILES string. The whole screen tested about 3,400 compounds, of which about 840 (25%) were called active. Inconclusive results (about 11%) are left out.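 Rule for the calls: active = fitted half-maximal concentration of signal decrease at or below twice the sample's top tested concentration; inconclusive = flat curve between -70 and -30 percent, or poor fit; inactive = flat within 30 percent, signal rise, or potency above limit.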 Not all results are given here. Entries with a potency or affinity are not part of this list.

This assay is described as follows: inhibitors of Toxoplasma growth in IFN-γ-primed HeLa – cell-based, ME49Luc, luciferase, 72 h, dose response (AID 1259418). The note with it: T. gondii ME49Luc in IFN-y HeLa, stronger effect = lower value, -100% = high-dose IFN-γ control wells; at 19.5 µM unless noted.
In the case of `CC(C)C(=O)Nc1ccc(-c2nc(-c3ccccc3)co2)cc1`, the max activity is -22.2% [at 10 µM] (inactive).
`Cc1ccc(OCC(=O)Nc2ccc(-c3nc(-c4cc(C)ccc4C)co3)cc2)cc1`: the max activity is 6.76% [at 10 µM] (inactive).
For `CCc1ccccc1Nc1ncnc2c1cnn2-c1ccc(C)cc1C`, the max activity was 12.3% [at 0.68 µM] (inactive).
With `COc1ccc(OC)c(S(=O)(=O)N2CCC[C@@H]2C(=O)NCCc2csc(C)n2)c1`, the max activity was 4.67% (inactive).
For `COc1cccc(-c2nc3c(s2)CN(S(=O)(=O)c2ccc(C(C)C)cc2)CC3)c1`, the max activity is -7.98% [at 2.6 µM] (inactive).
Turning to `Cc1cccc(-c2nc(Cn3nnc(-c4nc(-c5ccc(F)cc5)no4)c3C)c(C)o2)c1`, the max activity was 16.4% [at 10 µM] (inactive).
With `OC[C@H]1O[C@@H](n2cnc3c(NC4CCCC4)nc(Cl)nc32)[C@H](O)[C@@H]1O`, the max activity is 22.4% (inactive).
As to `Cc1ccc2[nH]c(C(=O)N3CCCC3)c(NC(=O)c3ccc(Cl)cc3)c2c1`, the max activity was 45.1% [at 5 µM] (inactive).
Turning to `COc1ccccc1-c1nc(Cn2nnc(-c3nc(-c4ccc(C)c(C)c4)no3)c2C)c(C)o1`, the max activity was 8.96% [at 0.68 µM] (inactive).
As for `Cc1cccc(C(=O)Nc2c(C(=O)N3CCN(c4ccccn4)CC3)[nH]c3ccc(C)cc23)c1`, the figure is -10.7% [at 5 µM] (inactive); as for `CN(C)CCOCC12CCCOC1CCN(C(=O)c1cccn1C)C2` (stereo not drawn), 9.21% (inactive).
As to `O=C(CC1Nc2c3ccccc3nc(=S)n2C1=O)NC1CCCCC1` (stereo not drawn), the max activity was 24.9% [at 0.68 µM] (inactive).
As for `O=C(Cn1c(=O)c(S(=O)(=O)c2ccccc2)cc2ccccc21)NCc1ccco1`, the max activity was 8.5% [at 0.16 µM] (inactive).
For `O=C(C1CCN(Cc2cc3ccccc3n2Cc2cccc(F)c2)CC1)N1CCCC1`, the max activity was 8.62% (inactive).
As for `Cc1cccc(Cn2c(CN3CCC(C(=O)NCc4cccnc4)CC3)cc3ccccc32)c1`, the figure is 15.7% [at 10 µM] (inactive); as for `O=C(NCc1cccnc1)C1CCN(Cc2cc3ccccc3n2Cc2ccccc2)CC1`, 21.3% [at 1.35 µM] (inactive); as for `CCN1CCCC1CNC(=O)C1CCN(Cc2cc3ccccc3n2Cc2ccccc2C)CC1` (stereo not drawn), 14% [at 2.6 µM] (inactive).
For `CCN1CCCC1CNC(=O)C1CCN(Cc2cc3ccccc3n2Cc2ccc(Cl)cc2)CC1` (stereo not drawn), the max activity was 9.45% (inactive).
To `O=C(NCc1cccnc1)C1CCN(Cc2cc3ccccc3n2Cc2cccc(F)c2)CC1` belongs 12.1% [at 0.16 µM] (inactive).
Consider `CCN1CCCC1CNC(=O)C1CCN(Cc2cc3ccccc3n2Cc2cccc(Cl)c2)CC1` (stereo not drawn), for which the max activity is 22% [at 10 µM] (inactive).
As for `CCc1nc(OCC(=O)Nc2ccc(Cl)c(Cl)c2)c2ccccc2n1`, the figure is -17.2% (inactive).
Turning to `Cc1ccc(CNC(=O)Nc2ccc(-c3nc(-c4cc(C)ccc4C)co3)cc2)cc1`, the max activity was -8.13% [at 5 µM] (inactive).
As to `COc1ccc(CC(=O)N2CCC3(CC2)Nc2cc(OC)ccc2-n2cccc23)cc1`, the max activity is 20.2% [at 10 µM] (inactive).
Regarding `COc1ccc(-c2nc(Nc3ccc(Br)cc3F)c3ccccc3n2)cc1`, the max activity is 21.7% (inactive).
To `O=C(NCCc1csc(-c2ccccc2)n1)[C@H]1CSCN1C(=O)COc1ccccc1` belongs 9.43% (inactive).
As for `Cc1ccc2c(c1C)-n1cccc1C1(CCN(C(=O)c3cccc(Cl)c3)CC1)N2`, the max activity was 6.45% (inactive).
To `O=C(C1CCCCC1)N1[C@@H](CO)[C@@H]2c3ccccc3N(S(=O)(=O)c3ccccc3)C[C@@H]21` belongs 38.7% (inactive).
Turning to `O=C(C1CCCCC1)N1[C@H](CO)[C@@H]2c3ccccc3N(S(=O)(=O)c3ccccc3)C[C@@H]21`, the max activity was 26.4% (inactive).
As for `O=C(NCc1cncc2c1CCN(Cc1cccc(F)c1)C2)C1CC1`, the figure is 11.5% (inactive); as for `O=C(CCc1ccccc1)Nc1ccc(-c2nc(-c3ccccc3)co2)cc1`, 120% [at 10 µM] (inactive); as for `O=C(c1cccc(F)c1)N1CCCCN2[C@H](CO)[C@H](c3ccc(C#CC4(O)CCCC4)cc3)[C@H]2C1`, -28.8% [at 21 µM] (inactive).
On to `O=C(Nc1cccc(F)c1)N1CCCCN2[C@H](C1)[C@@H](c1ccc(C#Cc3cccnc3)cc1)[C@@H]2CO`, for which the max activity is -8.44% [at 0.6 µM] (inactive).
`O=C(c1cccc(F)c1)N1CCCCN2[C@H](C1)[C@H](c1ccc(C#CC3(O)CCCC3)cc1)[C@@H]2CO`: the max activity was -13.9% [at 2.6 µM] (inactive).
`CCN(CCCNc1nc(-c2ccc(OC)cc2)nc2ccccc12)c1cccc(C)c1`: the max activity is 21.1% (inactive).
As for `COc1ccc(NC(=O)CN2CCC3(CC2)N=C(c2ccc(F)cc2)C(=O)N3)c(OC)c1`, the figure is -31.1% [at 0.35 µM] (inactive); as for `COc1ccc(-c2nc(N3CCN(Cc4ccc5c(c4)OCO5)CC3)c3ccccc3n2)cc1`, 17.4% [at 2.6 µM] (inactive).
As for `Cc1ccc(N2CCN(c3nc(-c4ccc(Cl)cc4)nc4ccccc34)CC2)c(C)c1`, the figure is 25.4% (inactive); as for `CCOc1ccccc1NC(=O)COc1nc(CC)nc2ccccc12`, -13.2% [at 0.35 µM] (inactive).
On to `O=C(NC1CCCC1)N1CCCCN2[C@@H](CO)[C@@H](c3ccc(-c4cccnc4)cc3)[C@@H]2C1`, for which the max activity is 33.9% (inactive).
Consider `O=C(NC1CCCC1)N1CCCCN2[C@H](CO)[C@@H](c3ccc(-c4cccnc4)cc3)[C@H]2C1`, for which the max activity is 11.4% (inactive).
For `COc1ccc(-c2nc(NC(C)CCc3ccccc3)c3ccccc3n2)cc1` (stereo not drawn), the max activity is 13.7% (inactive).
For `CCOc1ccc(S(=O)(=O)N2CCc3nc(-c4ccc(OC)cc4)sc3C2)cc1`, the max activity was -25.8% [at 0.16 µM] (inactive).
As to `Cc1nc(-c2ccc(F)cc2)sc1-c1ccc(SCc2ccccc2F)nn1`, the max activity was -39.8% (inactive).
As for `Clc1ccc(-c2nc(NCCCN3CCc4ccccc4C3)c3ccccc3n2)cc1`, the figure is -15.5% [at 0.16 µM] (inactive); as for `Cc1nc(OCC(=O)Nc2ccc(F)c(Cl)c2)c2ccccc2n1`, 21% [at 0.68 µM] (inactive).
Take `COC(=O)/C=c1\sc2nc(=O)c(C)nn2c1=O`: the max activity was 25.1% [at 10 µM] (inactive).
To `Cc1nc(-c2ccc(F)cc2)sc1-c1ccc(SCc2ccc(Cl)cc2Cl)nn1` belongs -14.7% [at 5 µM] (inactive).
Take `Cc1cccc(CSc2ccc(-c3sc(-c4ccc(F)cc4)nc3C)nn2)c1`: the max activity is -11.3% [at 0.35 µM] (inactive).
Turning to `Cc1cccc(OCC(=O)Nc2ccc(-c3nc(-c4ccccc4)co3)cc2)c1C`, the max activity is -18.6% [at 2.6 µM] (inactive).
`COc1cccc(-c2ccc([C@@H]3[C@H]4CN(C(=O)c5cccnc5)CC(=O)N4[C@H]3CO)cc2)c1`: the max activity was 12.1% (inactive).
Turning to `O=C(c1cnccn1)N1CC(=O)N2[C@H](CO)[C@@H](c3ccc(/C=C/c4ccccc4)cc3)[C@H]2C1`, the max activity is 28.4% (inactive).
Take `Cc1ccccc1-c1ccc([C@@H]2[C@H](CO)N3C(=O)CN(C(=O)c4ccncc4)C[C@@H]23)cc1`: the max activity is 29.6% (inactive).
For `COc1cccc(-c2ccc([C@H]3[C@H](CO)N4C(=O)CN(C(=O)c5cccnc5)C[C@@H]34)cc2)c1`, the max activity is 25.9% (inactive).
As for `Cc1ccccc1-c1ccc([C@H]2[C@@H](CO)N3C(=O)CN(C(=O)c4ccncc4)C[C@@H]23)cc1`, the figure is 27.7% (inactive).
Turning to `O=C(CCC1N=C2c3ccccc3N=C(SCc3cc(=O)n4ccccc4n3)N2C1=O)NCc1ccc(F)cc1` (stereo not drawn), the max activity is 26.8% (inactive).
Consider `COc1ccc(-c2noc(-c3nnn(Cc4nc(-c5ccccc5OC)oc4C)c3C)n2)cc1OC`, for which the max activity is 11.4% [at 0.16 µM] (inactive).
Regarding `COc1ccc(-c2nc3c(s2)CN(C(=O)Nc2ccc(C)cc2)CC3)cc1OC`, the max activity is -13% [at 0.35 µM] (inactive).
As for `O=C1CCc2cc(S(=O)(=O)NCc3cccn3Cc3ccccc3F)ccc2N1`, the figure is 12.6% (inactive).
As to `CCOC(=O)CSC1=Nc2ccccc2C2=NC(CCC(=O)NCc3ccc4c(c3)OCO4)C(=O)N12` (stereo not drawn), the max activity was 25.7% [at 2.6 µM] (inactive).
To `Cc1nc(OCC(=O)Nc2ccc(Cl)c(C(F)(F)F)c2)c2ccccc2n1` belongs 27.7% [at 0.35 µM] (inactive); to `COc1ccc(-c2nc3c(s2)CN(C(=O)Nc2cc(C)ccc2OC)CC3)cc1`, 17% (inactive).
Regarding `O=C(c1cnccn1)N1CC(=O)N2[C@H](CO)[C@@H](c3ccc(-c4cccc(F)c4)cc3)[C@H]2C1`, the max activity is 46.4% (inactive).
Consider `O=C(c1cnccn1)N1CC(=O)N2[C@H](C1)[C@H](c1ccc(-c3cccc(F)c3)cc1)[C@@H]2CO`, for which the max activity was 32.8% (inactive).
As to `Cc1oc(-c2cccc(Cl)c2)nc1CN1CCN(C(=O)NC2CCCCC2)CC1`, the max activity was 20.5% [at 1.35 µM] (inactive).
With `CCOC(=O)Cc1ccc(NC(=O)Nc2ccc(-c3nc(-c4cc(C)ccc4C)co3)cc2)cc1`, the max activity is 5.78% (inactive).
As for `O=C(NCCc1csc(-c2ccccc2)n1)[C@H]1CSCN1C(=O)CCc1ccccc1`, the figure is 14.8% [at 5 µM] (inactive).
Take `Cc1nc(OCC(=O)Nc2cccc(C(F)(F)F)c2)c2ccccc2n1`: the max activity was -11.8% [at 2.6 µM] (inactive).
Turning to `Cc1cccc(-c2nc(CN(c3ccccc3)S(=O)(=O)c3cccs3)c(C)o2)c1`, the max activity was -12.1% [at 1.35 µM] (inactive).
To `Cc1ccc(N(Cc2nc(-c3cccc(C)c3)oc2C)S(=O)(=O)c2cccs2)cc1` belongs -8.42% [at 0.16 µM] (inactive).
For the compound `CCOc1ccc(N(Cc2nc(-c3cccc(Cl)c3)oc2C)S(=O)(=O)c2cccs2)cc1`, the max activity was 19.9% (inactive).
As to `COc1ccc(-c2nc(N3CCCc4ccccc43)c3ccccc3n2)cc1`, the max activity is 23.2% [at 10 µM] (inactive).
For `O=C(NCCc1ccccc1)Nc1ccc(-c2nc(-c3ccccc3)co2)cc1`, the max activity was 87.9% (inactive).
With `O=C(CC1Nc2c3ccccc3nc(=S)n2C1=O)NCc1cccc(Cl)c1` (stereo not drawn), the max activity was -20.4% [at 2.6 µM] (inactive).

These data come from PubChem BioAssay AID1259418 (Broad Institute, 2018).
